# Measurements published in PMC11062922 (Nature Chemical Biology, 2023).
# Read-outs that look alike come from different tables or passages of the source.
# Experiments:
# AURKB = conditions: read-out: apparent Kd, n = 1
# CDKL5 = conditions: read-out: apparent Kd, n = 1
# [1] = compound concentrations:100 nM and 1000 nM (sheet 'Lestaurtinib' of Supplementary Table 1),run:Lestaurtinib_02438_R3,Plate:MR008
# [2] = compound concentrations:100 nM and 1000 nM (sheet 'Lestaurtinib' of Supplementary Table 1),run:Lestaurtinib_02443_R2,Plate:MR009
# [3] = compound concentrations:100 nM and 1000 nM (sheet 'Lestaurtinib' of Supplementary Table 1),run:Lestaurtinib_02473_R1,Plate:MR010
# [4] = compound concentrations:100 nM and 1000 nM (sheet 'Lestaurtinib' of Supplementary Table 1),run:Lestaurtinib_02487_R1,Plate:MR012
# [5] = compound concentrations:100 nM and 1000 nM (sheet 'Lestaurtinib' of Supplementary Table 1),run:Lestaurtinib_02487_R2,Plate:MR012
# [6] = compound concentrations:100 nM and 1000 nM (sheet 'Lestaurtinib' of Supplementary Table 1),run:Lestaurtinib_02566_R1,Plate:MR014
# [7] = compound concentrations:100 nM and 1000 nM (sheet 'Lestaurtinib' of Supplementary Table 1),run:Lestaurtinib_02572_R1,Plate:MR015
substance,measurement,setting,value
Lestaurtinib,potency estimated from few doses,AURKB; [1],161 nM
same,potency estimated from few doses,"AURKB; compound concentrations:100 nM and 1000 nM (sheet 'Lestaurtinib' of Supplementary Table 1),run:Lestaurtinib_02443_R1,Plate:MR009",193 nM
same,potency estimated from few doses,AURKB; [2],260 nM
same,potency estimated from few doses,AURKB; [3],144 nM
same,potency estimated from few doses,AURKB; [4],224 nM
same,potency estimated from few doses,AURKB; [5],219 nM
same,potency estimated from few doses,"AURKB; compound concentrations:100 nM and 1000 nM (sheet 'Lestaurtinib' of Supplementary Table 1),run:Lestaurtinib_02496_R2,Plate:MR013",115 nM
same,potency estimated from few doses,AURKB; [6],273 nM
same,potency estimated from few doses,"AURKB; compound concentrations:100 nM and 1000 nM (sheet 'Lestaurtinib' of Supplementary Table 1),run:Lestaurtinib_02566_R2,Plate:MR014",297 nM
same,potency estimated from few doses,AURKB; [7],271 nM
same,potency estimated from few doses,"AURKB; compound concentrations:100 nM and 1000 nM (sheet 'Lestaurtinib' of Supplementary Table 1),run:Lestaurtinib_02572_R3,Plate:MR015",151 nM
same,potency estimated from few doses,"AURKB; compound concentrations:100 nM and 1000 nM (sheet 'Lestaurtinib' of Supplementary Table 1),run:Lestaurtinib_02577_R1,Plate:MR016",239 nM
same,potency estimated from few doses,"AURKB; compound concentrations:100 nM and 1000 nM (sheet 'Lestaurtinib' of Supplementary Table 1),run:Lestaurtinib_02584_R1,Plate:MR017",236 nM
same,potency estimated from few doses,"AURKB; compound concentrations:100 nM and 1000 nM (sheet 'Lestaurtinib' of Supplementary Table 1),run:Lestaurtinib_02584_R2,Plate:MR017",271 nM
same,potency estimated from few doses,"AURKB; compound concentrations:100 nM and 1000 nM (sheet 'Lestaurtinib' of Supplementary Table 1),run:Lestaurtinib_02584_R3,Plate:MR017",237 nM
same,potency estimated from few doses,"AURKB; compound concentrations:100 nM and 1000 nM (sheet 'Lestaurtinib' of Supplementary Table 1),run:Lestaurtinib_02601_R2,Plate:MR018",240 nM
same,potency estimated from few doses,"AURKB; compound concentrations:100 nM and 1000 nM (sheet 'Lestaurtinib' of Supplementary Table 1),run:Lestaurtinib_02606_R1,Plate:MR019",271 nM
same,potency estimated from few doses,"AURKB; compound concentrations:100 nM and 1000 nM (sheet 'Lestaurtinib' of Supplementary Table 1),run:Lestaurtinib_02624_R1,Plate:MR020",259 nM
same,potency estimated from few doses,"AURKB; compound concentrations:100 nM and 1000 nM (sheet 'Lestaurtinib' of Supplementary Table 1),run:Lestaurtinib_02624_R2,Plate:MR020",278 nM
same,potency estimated from few doses,"AURKB; compound concentrations:100 nM and 1000 nM (sheet 'Lestaurtinib' of Supplementary Table 1),run:Lestaurtinib_02624_R3,Plate:MR020",260 nM
same,potency estimated from few doses,"AURKB; compound concentrations:100 nM and 1000 nM (sheet 'Lestaurtinib' of Supplementary Table 1),run:Lestaurtinib_02724_R1,Plate:MR021",414 nM
same,potency estimated from few doses,"AURKB; compound concentrations:100 nM and 1000 nM (sheet 'Lestaurtinib' of Supplementary Table 1),run:Lestaurtinib_02724_R2,Plate:MR021",253 nM
same,potency estimated from few doses,"AURKB; compound concentrations:100 nM and 1000 nM (sheet 'Lestaurtinib' of Supplementary Table 1),run:Lestaurtinib_02724_R3,Plate:MR021",80.5 nM
same,potency estimated from few doses,"AURKB; compound concentrations:100 nM and 1000 nM (sheet 'Lestaurtinib' of Supplementary Table 1),run:Lestaurtinib_02741_R1,Plate:MR023",289 nM
same,potency estimated from few doses,"AURKB; compound concentrations:100 nM and 1000 nM (sheet 'Lestaurtinib' of Supplementary Table 1),run:Lestaurtinib_02741_R2,Plate:MR023",259 nM
same,potency estimated from few doses,"AURKB; compound concentrations:100 nM and 1000 nM (sheet 'Lestaurtinib' of Supplementary Table 1),run:Lestaurtinib_02748_R1,Plate:MR024",229 nM
same,potency estimated from few doses,"AURKB; compound concentrations:100 nM and 1000 nM (sheet 'Lestaurtinib' of Supplementary Table 1),run:Lestaurtinib_02748_R2,Plate:MR024",286 nM
same,potency estimated from few doses,"AURKB; compound concentrations:100 nM and 1000 nM (sheet 'Lestaurtinib' of Supplementary Table 1),run:Lestaurtinib_02752_R1,Plate:MR025",290 nM
same,potency estimated from few doses,"AURKB; compound concentrations:100 nM and 1000 nM (sheet 'Lestaurtinib' of Supplementary Table 1),run:Lestaurtinib_02765_R1,Plate:MR026",275 nM
same,potency estimated from few doses,"AURKB; compound concentrations:100 nM and 1000 nM (sheet 'Lestaurtinib' of Supplementary Table 1),run:Lestaurtinib_02765_R3,Plate:MR026",350 nM
same,potency estimated from few doses,"AURKB; compound concentrations:100 nM and 1000 nM (sheet 'Lestaurtinib' of Supplementary Table 1),run:Lestaurtinib_02766_R2,Plate:MR027",95.3 nM
same,potency estimated from few doses,"AURKB; compound concentrations:100 nM and 1000 nM (sheet 'Lestaurtinib' of Supplementary Table 1),run:Lestaurtinib_02768_R1,Plate:MR028",151 nM
same,potency estimated from few doses,"AURKB; compound concentrations:100 nM and 1000 nM (sheet 'Lestaurtinib' of Supplementary Table 1),run:Lestaurtinib_02768_R2,Plate:MR028",146 nM
same,potency estimated from few doses,"AURKB; compound concentrations:100 nM and 1000 nM (sheet 'Lestaurtinib' of Supplementary Table 1),run:Lestaurtinib_02768_R3,Plate:MR028",169 nM
same,potency estimated from few doses,"AURKB; compound concentrations:100 nM and 1000 nM (sheet 'Lestaurtinib' of Supplementary Table 1),run:Lestaurtinib_02795_R2,Plate:MR022",132 nM
same,potency estimated from few doses,"AURKB; compound concentrations:100 nM and 1000 nM (sheet 'Lestaurtinib' of Supplementary Table 1),run:Lestaurtinib_02795_R3,Plate:MR022",269 nM
same,potency estimated from few doses,"AURKB; compound concentrations:100 nM and 1000 nM (sheet 'Lestaurtinib' of Supplementary Table 1),run:Lestaurtinib_02802_R2,Plate:MR029",144 nM
same,potency estimated from few doses,"AURKB; compound concentrations:100 nM and 1000 nM (sheet 'Lestaurtinib' of Supplementary Table 1),run:Lestaurtinib_02802_R3,Plate:MR029",83.6 nM
same,potency estimated from few doses,"AURKB; compound concentrations:100 nM and 1000 nM (sheet 'Lestaurtinib' of Supplementary Table 1),run:Lestaurtinib_02896_R3,Plate:MR030",218 nM
same,potency estimated from few doses,"AURKB; compound concentrations:100 nM and 1000 nM (sheet 'Lestaurtinib' of Supplementary Table 1),run:Lestaurtinib_03172_R1,Plate:MR031",146 nM
same,potency estimated from few doses,"AURKB; compound concentrations:100 nM and 1000 nM (sheet 'Lestaurtinib' of Supplementary Table 1),run:Lestaurtinib_03172_R3,Plate:MR031",290 nM
same,potency estimated from few doses,"AURKB; compound concentrations:100 nM and 1000 nM (sheet 'Lestaurtinib' of Supplementary Table 1),run:Lestaurtinib_03252_R2,Plate:MR032",136 nM
same,potency estimated from few doses,"AURKB; compound concentrations:100 nM and 1000 nM (sheet 'Lestaurtinib' of Supplementary Table 1),run:Lestaurtinib_03260_R2,Plate:MR033",243 nM
same,potency estimated from few doses,"CDKL5; compound concentrations:100 nM and 1000 nM (sheet 'Lestaurtinib' of Supplementary Table 1),run:Lestaurtinib_02339_R1,Plate:MR001",72.5 nM
same,potency estimated from few doses,"CDKL5; compound concentrations:100 nM and 1000 nM (sheet 'Lestaurtinib' of Supplementary Table 1),run:Lestaurtinib_02339_R2,Plate:MR001",37.7 nM
same,potency estimated from few doses,"CDKL5; compound concentrations:100 nM and 1000 nM (sheet 'Lestaurtinib' of Supplementary Table 1),run:Lestaurtinib_02364_R1,Plate:MR002",5.84 nM
same,potency estimated from few doses,"CDKL5; compound concentrations:100 nM and 1000 nM (sheet 'Lestaurtinib' of Supplementary Table 1),run:Lestaurtinib_02364_R3,Plate:MR002",158 nM
same,potency estimated from few doses,"CDKL5; compound concentrations:100 nM and 1000 nM (sheet 'Lestaurtinib' of Supplementary Table 1),run:Lestaurtinib_02367_R2,Plate:MR003",373 nM
same,potency estimated from few doses,"CDKL5; compound concentrations:100 nM and 1000 nM (sheet 'Lestaurtinib' of Supplementary Table 1),run:Lestaurtinib_02367_R3,Plate:MR003",37.9 nM
same,potency estimated from few doses,"CDKL5; compound concentrations:100 nM and 1000 nM (sheet 'Lestaurtinib' of Supplementary Table 1),run:Lestaurtinib_02381_R1,Plate:MR004",135 nM
same,potency estimated from few doses,"CDKL5; compound concentrations:100 nM and 1000 nM (sheet 'Lestaurtinib' of Supplementary Table 1),run:Lestaurtinib_02381_R2,Plate:MR004",149 nM
same,potency estimated from few doses,"CDKL5; compound concentrations:100 nM and 1000 nM (sheet 'Lestaurtinib' of Supplementary Table 1),run:Lestaurtinib_02381_R3,Plate:MR004",269 nM
same,potency estimated from few doses,"CDKL5; compound concentrations:100 nM and 1000 nM (sheet 'Lestaurtinib' of Supplementary Table 1),run:Lestaurtinib_02407_R1,Plate:MR005",43.6 nM
same,potency estimated from few doses,"CDKL5; compound concentrations:100 nM and 1000 nM (sheet 'Lestaurtinib' of Supplementary Table 1),run:Lestaurtinib_02407_R2,Plate:MR005",167 nM
same,potency estimated from few doses,"CDKL5; compound concentrations:100 nM and 1000 nM (sheet 'Lestaurtinib' of Supplementary Table 1),run:Lestaurtinib_02437_R1,Plate:MR007",32 nM
same,potency estimated from few doses,"CDKL5; compound concentrations:100 nM and 1000 nM (sheet 'Lestaurtinib' of Supplementary Table 1),run:Lestaurtinib_02437_R2,Plate:MR007",113 nM
same,potency estimated from few doses,"CDKL5; compound concentrations:100 nM and 1000 nM (sheet 'Lestaurtinib' of Supplementary Table 1),run:Lestaurtinib_02437_R3,Plate:MR007",2.19 nM
same,potency estimated from few doses,"CDKL5; compound concentrations:100 nM and 1000 nM (sheet 'Lestaurtinib' of Supplementary Table 1),run:Lestaurtinib_02438_R1,Plate:MR008",8.7 nM
same,potency estimated from few doses,"CDKL5; compound concentrations:100 nM and 1000 nM (sheet 'Lestaurtinib' of Supplementary Table 1),run:Lestaurtinib_02438_R2,Plate:MR008",181 nM
same,potency estimated from few doses,CDKL5; [1],176 nM
same,potency estimated from few doses,CDKL5; [2],27.1 nM
same,potency estimated from few doses,"CDKL5; compound concentrations:100 nM and 1000 nM (sheet 'Lestaurtinib' of Supplementary Table 1),run:Lestaurtinib_02443_R3,Plate:MR009",41.7 nM
same,potency estimated from few doses,CDKL5; [3],70.4 nM
same,potency estimated from few doses,"CDKL5; compound concentrations:100 nM and 1000 nM (sheet 'Lestaurtinib' of Supplementary Table 1),run:Lestaurtinib_02473_R3,Plate:MR010",212 nM
same,potency estimated from few doses,"CDKL5; compound concentrations:100 nM and 1000 nM (sheet 'Lestaurtinib' of Supplementary Table 1),run:Lestaurtinib_02482_R1,Plate:MR011",33.6 nM
same,potency estimated from few doses,"CDKL5; compound concentrations:100 nM and 1000 nM (sheet 'Lestaurtinib' of Supplementary Table 1),run:Lestaurtinib_02482_R2,Plate:MR011",27.4 nM
same,potency estimated from few doses,CDKL5; [4],190 nM
same,potency estimated from few doses,CDKL5; [5],449 nM
same,potency estimated from few doses,"CDKL5; compound concentrations:100 nM and 1000 nM (sheet 'Lestaurtinib' of Supplementary Table 1),run:Lestaurtinib_02496_R1,Plate:MR013",14.9 nM
same,potency estimated from few doses,CDKL5; [6],298 nM
same,potency estimated from few doses,"CDKL5; compound concentrations:100 nM and 1000 nM (sheet 'Lestaurtinib' of Supplementary Table 1),run:Lestaurtinib_02566_R3,Plate:MR014",21.2 nM
same,potency estimated from few doses,CDKL5; [7],389 nM
